In all, about 5,500 compounds went through this assay and about 2,000 (36%) were called active. Another 18% or so got no clear call; they are omitted. No stated cut-off is given here; in the data, active means normalized growth mostly below about 0.91 (no sharp cut-off); inconclusive means no clear call, values can overlap the other calls; inactive means mostly above about 0.92. This is one part of the list.
Test: chemical genetic growth profiling, strain panel (AID 1159580);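 further: tested at 20 µM; growth read once vehicle control cultures reached saturation at 30 °C; 1 = growth at the plate median or of vehicle wells; lower values mean less growth of the strain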
Settings: S. cerevisiae deletion strains, growth OD

Measured: normalized growth

COc1ccc(-c2cc(=O)c3c(O)c(OC)c(OC)c(OC)c3o2)cc1
inactive: locus YAL021C, strain ccr4, hits give low values 0.987 | locus YAL026C, strain drs2, hits give low values 0.988 | locus YAL030W, strain snc1, hits give low values 1 | locus YBL061C, strain skt5, hits give low values 0.99 | locus YBR009C, strain hhf1, hits give low values 0.995 | locus YBR023C, strain chs3, hits give low values 0.993 | locus YBR171W, strain sec66, hits give low values 0.999 | locus YBR231C, strain swc5, hits give low values 0.986 | locus YBR279W, strain paf1, hits give low values 0.999 | locus YCL011C, strain gbp2, hits give low values 0.987 | locus YCL016C, strain dcc1, hits give low values 0.968 | locus YCL069W, strain vba3, hits give low values 0.983 | locus YCR088W, strain abp1, hits give low values 0.996 | locus YDL005C, strain med2, hits give low values 0.986 | locus YDL040C, strain nat1, hits give low values 0.993 | locus YDR001C, strain nth1, hits give low values 0.992 | locus YDR069C, strain doa4, hits give low values 0.976 | locus YDR137W, strain rgp1, hits give low values 1 | locus YDR159W, strain sac3, hits give low values 1 | locus YDR195W, strain ref2 0.953 | locus YDR297W, strain sur2, hits give low values 0.987 | locus YDR334W, strain swr1, hits give low values 0.977 | locus YDR335W, strain msn5, hits give low values 0.995 | locus YDR392W, strain spt3, hits give low values 0.991 | locus YEL003W, strain gim4, hits give low values 0.984 | locus YEL037C, strain rad23, hits give low values 0.992 | locus YEL061C, strain CIN8 (second series), hits give low values 0.998 | locus YER015W, strain faa2, hits give low values 0.989 | locus YER016W, strain bim1, hits give low values 0.998 | locus YER111C, strain swi4, hits give low values 0.997 | locus YER155C, strain BEM2 (second series), hits give low values 0.978 | locus YFR010W, strain ubp6, hits give low values 1 | locus YGL167C, strain pmr1, hits give low values 0.995 | locus YGL173C, strain kem1, hits give low values 1.02 | locus YGL227W, strain vid30, hits give low values 1 | locus YGL240W, strain doc1, hits give low values 1 | locus YGL253W, strain hxk2, hits give low values 1 | locus YHR013C, strain ard1, hits give low values 0.971 | locus YHR027C, strain rpn1, hits give low values 0.964 | locus YHR142W, strain chs7, hits give low values 0.986 | locus YJL092W, strain hpr5, hits give low values 0.99 | locus YJL095W, strain BCK1 (second series), hits give low values 1 | locus YJL115W, strain asf1, hits give low values 0.979 | locus YJL129C, strain trk1, hits give low values 0.979 | locus YJL154C, strain vps35, hits give low values 0.988 | locus YJL164C, strain tpk1, hits give low values 1.01 | locus YJL166W, strain qcr8, hits give low values 0.998 | locus YJL187C, strain SWE1, hits give low values 0.995 | locus YKL160W, strain elf1, hits give low values 0.972 | locus YKR026C, strain gcn3, hits give low values 1.01 | locus YKR091W, strain srl3, hits give low values 0.994 | locus YLL001W, strain dnm1, hits give low values 0.999 | locus YLL026W, hits give low values 0.983 | locus YLL041C, strain sdh2, hits give low values 0.982 | locus YLR027C, strain aat2, hits give low values 0.991 | locus YLR221C, strain rsa3, hits give low values 0.992 | locus YLR258W, strain gsy2, hits give low values 0.982 | locus YLR262C, strain YPT6 (second series), hits give low values 1 | locus YLR320W, strain mms22, hits give low values 1 | locus YLR342W, strain FKS1, hits give low values 0.99 | locus YLR357W, strain rsc2, hits give low values 0.97 | locus YLR370C, strain arc18, hits give low values 0.983 | locus YLR384C, strain iki3, hits give low values 0.99 | locus YML120C, strain ndi1, hits give low values 0.992 | locus YMR058W, strain fet3, hits give low values 0.976 | locus YMR125W, strain sto1, hits give low values 0.974 | locus YMR129W, hits give low values 0.989 | locus YMR205C, strain PFK2, hits give low values 0.997 | locus YMR231W, strain pep5, hits give low values 1.01 | locus YNL071W, strain lat1, hits give low values 1 | locus YNL209W, strain ssb2, hits give low values 0.984 | locus YNL248C, strain rpa49, hits give low values 0.969 | locus YNL322C, strain KRE1 (second series), hits give low values 1.01 | locus YNR049C, strain mso1, hits give low values 0.984 | locus YOR001W, strain rrp6, hits give low values 0.998 | locus YOR070C, strain gyp1, hits give low values 0.99 | locus YOR080W, strain dia2, hits give low values 0.984 | locus YOR083W, strain WHI5, hits give low values 0.993 | locus YOR106W, strain vam3, hits give low values 0.955 | locus YOR265W, strain rbl2, hits give low values 0.983 | locus YOR270C, strain vph1, hits give low values 1.01 | locus YOR290C, strain snf2, hits give low values 0.955 | locus YPL051W, strain arl3, hits give low values 0.981 | locus YPL078C, strain atp4, hits give low values 0.991 | locus YPL106C, strain sse1, hits give low values 0.981 | locus YPL240C, strain hsp82, hits give low values 0.99

From PubChem BioAssay AID1159580 (chemical genetic matrix, 2015)
